Each structure is given as a SMILES string. Among all 320,000 compounds or so, about 620 (0.19%) were called active. Roughly 6% stayed inconclusive and do not appear here. Cut-off read from the data, not from the text of the source: active = activation above about 80%; inconclusive = between about 30% and that limit; inactive = weaker than that. This excerpt belongs to a sample that is enriched for actives.

Chain of Transient receptor potential cation channel subfamily V member 1 (Homo sapiens) (Q8NER1 whole entry, looked up): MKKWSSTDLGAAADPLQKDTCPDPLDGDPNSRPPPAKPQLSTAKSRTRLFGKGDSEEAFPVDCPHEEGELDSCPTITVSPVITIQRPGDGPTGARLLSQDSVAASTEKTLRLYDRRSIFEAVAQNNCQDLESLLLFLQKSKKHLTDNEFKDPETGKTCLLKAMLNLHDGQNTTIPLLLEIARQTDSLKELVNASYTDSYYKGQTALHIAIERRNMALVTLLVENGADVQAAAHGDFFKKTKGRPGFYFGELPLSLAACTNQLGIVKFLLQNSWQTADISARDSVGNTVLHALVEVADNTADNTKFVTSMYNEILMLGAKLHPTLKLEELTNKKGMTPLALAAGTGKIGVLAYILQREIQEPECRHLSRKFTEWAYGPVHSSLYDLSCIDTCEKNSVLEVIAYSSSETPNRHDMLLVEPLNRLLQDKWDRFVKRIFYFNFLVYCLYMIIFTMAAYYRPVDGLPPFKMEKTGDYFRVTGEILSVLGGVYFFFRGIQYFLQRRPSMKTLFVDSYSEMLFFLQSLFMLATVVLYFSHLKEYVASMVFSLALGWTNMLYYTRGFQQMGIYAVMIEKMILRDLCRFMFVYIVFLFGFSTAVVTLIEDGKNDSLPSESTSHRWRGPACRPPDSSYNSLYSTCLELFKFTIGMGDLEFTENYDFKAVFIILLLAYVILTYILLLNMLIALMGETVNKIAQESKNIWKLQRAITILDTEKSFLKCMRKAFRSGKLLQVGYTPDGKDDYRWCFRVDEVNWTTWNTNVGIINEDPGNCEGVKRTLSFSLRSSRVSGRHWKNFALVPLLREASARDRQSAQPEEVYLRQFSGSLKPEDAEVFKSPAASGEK

This experiment has as its target Transient receptor potential cation channel subfamily V member 1 (Homo sapiens) (UniProt Q8NER1). Nature of the experiment: HTS Assay for Compounds that Act as Agonists of the Vanilloid Receptor 1. Note: 0% is about no effect. The settings on record: TRPV1-expressing cells, Fluo-8 calcium influx, agonist mode; at 8.33 µM; active compounds read high. The procedure, abridged:
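TRPV1-expressing cells were cultured overnight at 35.5C and loaded with Fluo-8 calcium dye for 40 to 90 min at room temperature. After a 10 s baseline, compound was added and calcium influx was read kinetically for 3 min (ex 480/em 520 nm).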
With `Cc1cnc(NC(=O)c2ccc(Cl)nc2)s1`, the activation was 1.7% (inactive). To `COC(=O)c1ccc(CSc2ccc(S(=O)(=O)N3CCCCC3)cn2)cc1` belongs 6.26% (inactive). To `CN(C)c1ccc(/C=C2\NC(=S)N(Cc3ccccc3)C2=O)cc1` belongs 82.1% (active); to `O=C(NC1CC1)c1cccc(Br)c1`, -0.868% (inactive). `CCCCn1c(N)c(N(CCC(C)C)C(=O)COC(=O)c2cccnc2OCC)c(=O)[nH]c1=O`: the activation was 1.64% (inactive). Under `CN(CC(=O)Nc1ccc(Cl)cc1)C(=O)c1ccc(COc2ccccc2)cc1` stands 3.35% (inactive); under `CC(=O)c1ccc(OCCCC(=O)Nc2ccc(C)c(S(=O)(=O)N3CCOCC3)c2)cc1`, 5.88% (inactive); under `O=C(/C=C\c1cn(-c2ccccc2)nc1-c1cccs1)N1CCOCC1`, 96.6% (active).

For the compound `COc1ccc(S(=O)(=O)N2CCOCC2)cc1NC(=O)c1ccc(OCC(C)C)c(OC)c1`, the activation is 3.95% (inactive).

In the case of `CCn1c(=O)c(=O)n(CC)c2cc(N3CCCCC3)c(NC(=O)c3ccc(Cl)cc3)cc21`, the activation is -4.74% (inactive).

For `Cc1cccn2c(=O)c3cc(C(=O)NCC4CCCO4)c(=N)n(Cc4ccc(F)cc4)c3nc12` (stereo unspecified), the activation was 84.1% (active). Turning to `Cc1cccc(C(=O)Nc2ccc3c(c2)C(=O)N(CC(C)C)C3=O)c1`, the activation is 80.9% (active). Under `COc1ccc(CCn2c(=N)c(C(=O)NCC3CCCO3)cc3c(=O)n4cccc(C)c4nc32)cc1OC` (stereo unspecified) stands 4.61% (inactive). As for `COc1cccc(-n2c(SCC(=O)NC3CCS(=O)(=O)C3)nc3ccccc3c2=O)c1` (stereo unspecified), the activation was -0.844% (inactive). Under `COc1ccccc1Nc1cc(C(=O)NCCCN(C)C2CCCCC2)c2ccccc2n1` stands 5.29% (inactive). Under `C/C(=N\NC(=S)Nc1ccc(C)cc1)c1cc2ccccc2o1` stands 4.04% (inactive); under `CN(CC(=O)NC1CCN(Cc2ccccc2)CC1)S(=O)(=O)c1ccc(Cl)s1`, 7.2% (inactive); under `Cc1nc(SCC(=O)NC2CCCCC2C)c(C#N)c(C)c1C` (stereo unspecified), 11% (inactive). To `Cc1cccc(N2C(=O)c3ccc(C(=O)Nc4cccc(C(=O)O)c4)cc3C2=O)c1` belongs -0.654% (inactive).

As to `CCCN(CC(=O)NC(=O)NC1CCCCC1)CC(=O)Nc1cc(Cl)ccc1Cl`, the activation is 3.99% (inactive). Under `O=C(NC1Cc2ccccc2C1)c1cc(COc2cccc(C(F)(F)F)c2)on1` stands 3.63% (inactive); under `COc1ccc(OC)c(/C=N/NC(=O)c2ccc[n+](CC(=O)c3ccccc3)c2)c1`, -2.79% (inactive).

Take `COc1ccc(CCC(=O)N2CCN(S(=O)(=O)c3ccc(OC)cc3)CC2)cc1`: the activation was 16.4% (inactive). Under `CC(=O)c1ccc(-c2ccc(Cn3c(C)nc4cc(N)c(C)nc43)cc2)cc1` stands 4.86% (inactive); under `Cc1ccc(CN2CC(C(=O)N3CCN(S(=O)(=O)c4ccccc4)CC3)CC2=O)cc1` (stereo unspecified), 0.927% (inactive); under `Cc1csc(=O)n1CCC(=O)OCC(=O)NNC(=O)c1ccc(Br)cc1`, 2.91% (inactive).
